# Screening results as filed in PubChem.
# Compounds with a hit are over-represented: about 3.7% of the library has one in this group of screens.
# TIM10 inh: growth inhibitors of isogenic TIM10 control yeast, primary screen, counter-screen for tim10-1 yeast inhibitor project, luminescence, uHTS | S. cerevisiae TIM10 strain growth, BacTiter-Glo luminescence, 24 h | inhibition, % at 10 µM | 330,000 compounds, 1.4% hits;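 active = inhibition of 40% or more at the single tested concentration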;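 also: wild-type TIM10 isogenic control strain grown at permissive 25 °C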
# tim10-1 inh: growth inhibitors of tim10-1 mutant yeast, primary screen, luminescence, uHTS; S. cerevisiae tim10-1 ts strain growth, BacTiter-Glo, 24 h; inhibition, % at 20 µM; 330,000 compounds, 2.2% hits; AID 463190, 2010;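 active = inhibition of at least 40%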;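 also: mutant grown at 25 °C; 0% = DMSO wells with yeast and 100% = wells holding no yeast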
# V-ATPase pHluor: regulators of yeast V-ATPase proton pumping, primary screen, pHLuorin cytosolic pH fluorescence | S. cerevisiae | response, % at 10 µM | 350,000 compounds, 0.37% hits | AID 504577, 2011; in the data active = response mostly above about 7.3%, no sharp cut-off; inactive = mostly below about 5.4%; also: actives read high
# tim23-1 inh: growth inhibitors of tim23-1 mutant yeast, primary screen, luminescence, uHTS; 330,000 compounds, 1.3% hits; S. cerevisiae tim23-1 growth, BacTiter-Glo luminescence, 24 h; AID 463212, 2010; inhibition, % at 20 µM;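 active = growth inhibition of the mutant yeast at or above 50%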;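 also: temperature-sensitive mutant grown at 25 °C; plate controls were DMSO-treated mutant yeast for no effect and medium wells lacking yeast for full effect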
# PfHsp90 yeast 2: growth inhibition of PfHsp90-expressing yeast, primary screen, antimalarial PfHsp90 inhibitor project, S. cerevisiae, BacTiter-Glo luminescence, single point, set 2; BacTiter-Glo ATP, 48 h; yeast lacking PDR1 and PDR3 efflux regulators; inhibition, % at 9.4 µM; 310,000 compounds, 0.32% hits; AID 504621, 2011;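 active = every replicate shows inhibition above about 80%, whatever the replicate mean, limit read from the data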;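 also: 0% = DMSO neutral controls and 100% = 20 µM radicicol positive controls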
# tim10-1 confirm: growth inhibitors of tim10-1 mutant yeast, confirmation, single concentration, luminescence, S. cerevisiae; shares compounds with tim10-1 inh; S. cerevisiae tim10-1 ts strain growth, BacTiter-Glo, 24 h; inhibition, % at 20 µM; 7,400 compounds, 56% hits;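 active = inhibition of yeast growth at or above a set limit in either of two repeat tests at 20 µM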;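 also: tim10-1 mutant grown at permissive 25 °C to find synthetic lethal compounds; 0% = DMSO yeast wells and 100% = medium wells without yeast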
# An asterisk follows results filed as active; / = not tested or not shown.
SMILES,TIM10 inh,tim10-1 inh,V-ATPase pHluor,tim23-1 inh,PfHsp90 yeast 2,tim10-1 confirm
CC1CCN(C(=O)CNC(=O)CNC(=O)Cc2ccccc2)CC1,-4,-2,3,3,4,/
O=C(NCCN1C(=O)S/C(=C/c2cccnc2)C1=O)c1cccs1,29,44*,-5,43,12,26
COc1ccc2sc(-c3ccc(S(C)(=O)=O)cc3)c(C#CCO)c2c1,15,43*,-8,47,-11,41*
S=C(NCc1ccco1)N1CCN(c2ccc(Cl)cc2)CC1,32,49*,1,31,-20,23
COc1cccc(-c2nc(NCCN3CCOCC3)c3ccccc3n2)c1O,24,-7,-4,4,/,/
Cc1cc(C)c(C#N)c(Cl)n1,-6,-5,1,6,-11,/
Cc1noc(C)c1NC(=O)N(C)C[C@H]1OCc2cn(nn2)CCCC(=O)N([C@@H](C)CO)C[C@@H]1C,/,/,2,/,/,/
Oc1ccc(-c2nccc(-c3ccc(Cl)cc3Cl)n2)cc1,37,42*,9,26,-54,34*
CCCc1noc2c1C(c1cc(Br)ccc1F)C(C#N)=C(N)N2 (stereo unspecified),-3,8,3,-4,13,/
OC(COc1ccc(Br)cc1)CN1CCN(c2ccccc2)CC1 (stereo unspecified),-15,-64,-2,-6,-9,/
COC(=O)c1cccnc1-n1c(=O)c2cccnc2n(Cc2ccc(Cl)cc2)c1=O,38,49*,-1,45,/,37*
COc1ccc(NC(=O)C[C@H]2C(=O)N(c3ccccc3)C[C@@H]2CSC)cc1,/,/,2,/,/,/
Oc1ccccc1-c1csc(-c2ccccc2)n1,12,46*,0,19,5,37*
CC(C)OP(=O)(OC(C)C)C(Nc1ccccn1)c1ccc(F)cc1 (stereo unspecified),1,46*,-4,26,-23,16
Cc1ccccc1NC(=S)N1CCC(C(=O)c2ccc(F)cc2)CC1,12,42*,-3,8,10,6
CCOC(=O)c1nc(N/N=C/c2ccccc2)sc1Br,6,20,0,17,-35,/
CN1C[C@@H]2C(c3ccccc3)C3(c4ccccc4)CC2(C3)[C@H]1c1ccccc1 (stereo partly specified),34,52*,-3,23,0,32*
COc1cc(-c2cc(=O)c3c(O)c(OC)c(OC)cc3o2)cc(OC)c1O,23,42*,1,34,-14,18
COc1ccc(NC(=S)NC(C)c2ccncc2)cc1OC (stereo unspecified),-14,-9,-2,-5,8,/
CN(Cc1ccccc1)S(=O)(=O)c1ccc2c(c1)n(C)c(=O)c(=O)n2C,-9,-9,1,-22,4,/
O=C(c1ccc([N+](=O)[O-])s1)N1CCN(c2cccc(Cl)c2)CC1,26,-62,-4,-34,-2,/
CCOc1cnn(-c2cc(Oc3ccc(C)cc3)ncn2)c(=O)c1Cl,14,16,7,17,26,/
O=S(=O)(Nc1ncccc1O)c1ccc(Cl)cc1,7,8,0,11,/,/
COc1cccc(NC(=O)CN(C)C(=O)c2cccc(S(=O)(=O)N3CC4(C)CC3CC(C)(C)C4)c2)c1 (stereo unspecified),13,-6,2,2,43,/
O=C(CCC(=O)N1CCN(c2ccc(Cl)c(Cl)c2)CC1)c1ccccc1,10,42*,-1,23,3,15
CCCCCCCCCCCCN1[C@@H](CC(=O)O)c2cc(C(F)(F)F)ccc2S1(=O)=O,-4,64*,-1,4,-3,14
COc1ccccc1NC(=O)C1CCN(S(=O)(=O)c2ccc3c(c2)NC(=O)C(C)S3)CC1 (stereo unspecified),-7,10,-2,13,18,/
CCOc1ccc(-n2c(CCc3ccccc3)n[nH]c2=S)cc1,24,41*,6,17,-13,18
